From article PMC7862700, “An all-to-all approach to the identification of sequence-specific readers for epigenetic DNA modifications on cytosine” come the findings set out here.

Common to all, as to experiment: DAPPL (digital affinity profiling via proximity ligation, sequencing); 10 mM Tris-HCl pH 7.5, 50 mM NaCl, 1 mM DTT, 4% glycerol, room temperature, 30 min; GST-TFs on glutathione beads, 16-mer random dsDNA library, 0.1% formaldehyde crosslink after washing; high values mean tight binding
The target of test [1] is T1, FLI1 (Homo sapiens, UniProt Q01543 1-452).
T1 sequence: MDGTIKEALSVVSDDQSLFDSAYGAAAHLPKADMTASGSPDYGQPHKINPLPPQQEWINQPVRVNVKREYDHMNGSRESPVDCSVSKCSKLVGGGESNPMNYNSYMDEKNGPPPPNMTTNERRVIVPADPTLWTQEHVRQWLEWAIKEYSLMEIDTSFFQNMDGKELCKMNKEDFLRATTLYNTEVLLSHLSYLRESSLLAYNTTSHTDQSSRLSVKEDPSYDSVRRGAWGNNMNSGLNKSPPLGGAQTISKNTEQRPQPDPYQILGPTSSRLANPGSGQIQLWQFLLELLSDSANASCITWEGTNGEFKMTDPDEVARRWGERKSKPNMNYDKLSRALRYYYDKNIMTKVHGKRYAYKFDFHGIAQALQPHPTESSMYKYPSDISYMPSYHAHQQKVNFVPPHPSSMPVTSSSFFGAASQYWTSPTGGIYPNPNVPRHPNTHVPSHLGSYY
As to conditions: protein: recombinant; tags: N-terminal GST; dsDNA, one strand shown. The method, boiled down:
(§1)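 Sequencing on an Illumina NextSeq500 followed washing, crosslinking with 0.1% formaldehyde, proximity ligation (BsaI/T4 ligase, 1 h, 37 °C) and PCR amplification of pools that had been incubated for 30 min at room temperature with 200 nmole of a random double-stranded 16-mer DNA library in Tris/NaCl/DTT/glycerol buffer. Each pool held DNA-barcoded human transcription factors, expressed in yeast as GST fusions and captured on glutathione beads, plus a tag-only sample. Binding signal is a hexamer's read frequency for a factor divided by its frequency in the tag-only sample.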

In test [2] the target is T2, ELK1 (Homo sapiens, UniProt P19419 1-428).
T2 sequence: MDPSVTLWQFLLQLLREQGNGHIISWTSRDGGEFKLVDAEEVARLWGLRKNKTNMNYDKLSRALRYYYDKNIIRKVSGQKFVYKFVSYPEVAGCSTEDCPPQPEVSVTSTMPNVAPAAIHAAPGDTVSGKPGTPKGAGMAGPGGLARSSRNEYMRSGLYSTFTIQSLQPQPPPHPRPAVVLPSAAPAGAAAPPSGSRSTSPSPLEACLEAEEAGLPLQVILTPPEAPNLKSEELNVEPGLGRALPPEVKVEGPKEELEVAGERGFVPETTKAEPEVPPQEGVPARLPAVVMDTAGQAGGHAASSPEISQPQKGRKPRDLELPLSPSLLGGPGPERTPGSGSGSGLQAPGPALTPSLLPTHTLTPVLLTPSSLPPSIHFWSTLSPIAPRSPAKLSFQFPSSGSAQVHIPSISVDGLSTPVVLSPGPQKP
As to conditions: protein: recombinant; tags: N-terminal GST; dsDNA, one strand shown. The method, boiled down: as §1

The target in test [3] is T3, GABPA (Homo sapiens, UniProt Q06546 1-454).
T3 sequence: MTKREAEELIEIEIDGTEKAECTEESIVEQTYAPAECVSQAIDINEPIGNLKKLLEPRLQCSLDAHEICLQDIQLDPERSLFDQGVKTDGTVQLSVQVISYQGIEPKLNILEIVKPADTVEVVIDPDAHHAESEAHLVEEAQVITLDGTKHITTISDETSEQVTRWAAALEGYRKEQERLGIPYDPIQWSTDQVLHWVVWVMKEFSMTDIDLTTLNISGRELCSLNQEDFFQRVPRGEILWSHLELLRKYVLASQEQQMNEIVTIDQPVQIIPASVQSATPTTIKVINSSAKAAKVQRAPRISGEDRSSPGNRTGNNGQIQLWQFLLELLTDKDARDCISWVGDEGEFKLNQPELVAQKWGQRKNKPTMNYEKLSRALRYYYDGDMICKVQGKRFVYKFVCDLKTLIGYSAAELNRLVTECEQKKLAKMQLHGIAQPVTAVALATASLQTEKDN
As to conditions: protein: recombinant; tags: N-terminal GST; dsDNA, one strand shown. A digest of the protocol: as §1

In test [4] the target is T4, ERG (Homo sapiens, UniProt P11308 1-479).
T4 sequence: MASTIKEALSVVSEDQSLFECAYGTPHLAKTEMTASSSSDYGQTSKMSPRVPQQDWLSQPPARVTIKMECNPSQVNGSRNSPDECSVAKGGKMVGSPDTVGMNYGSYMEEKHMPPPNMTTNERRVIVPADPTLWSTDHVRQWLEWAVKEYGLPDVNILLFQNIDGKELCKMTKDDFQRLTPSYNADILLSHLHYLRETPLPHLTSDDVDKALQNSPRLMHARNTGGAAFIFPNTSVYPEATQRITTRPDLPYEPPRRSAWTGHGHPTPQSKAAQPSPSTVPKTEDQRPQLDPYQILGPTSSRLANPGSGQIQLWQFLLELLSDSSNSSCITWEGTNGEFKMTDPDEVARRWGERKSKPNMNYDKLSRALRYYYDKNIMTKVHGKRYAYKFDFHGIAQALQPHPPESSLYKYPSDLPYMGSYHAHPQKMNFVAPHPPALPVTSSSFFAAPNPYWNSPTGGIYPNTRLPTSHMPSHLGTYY
As to conditions: protein: recombinant; tags: N-terminal GST; dsDNA, one strand shown. The method, boiled down: as §1

The target of test [5] is ELF1 (Homo sapiens, UniProt P32519 1-619). Particulars: protein: recombinant; tags: N-terminal GST; dsDNA, one strand shown. The method, boiled down:
as §1

For test [6], the target named is T5, EHF (Homo sapiens, UniProt Q9NZC4 1-300).
T5 sequence: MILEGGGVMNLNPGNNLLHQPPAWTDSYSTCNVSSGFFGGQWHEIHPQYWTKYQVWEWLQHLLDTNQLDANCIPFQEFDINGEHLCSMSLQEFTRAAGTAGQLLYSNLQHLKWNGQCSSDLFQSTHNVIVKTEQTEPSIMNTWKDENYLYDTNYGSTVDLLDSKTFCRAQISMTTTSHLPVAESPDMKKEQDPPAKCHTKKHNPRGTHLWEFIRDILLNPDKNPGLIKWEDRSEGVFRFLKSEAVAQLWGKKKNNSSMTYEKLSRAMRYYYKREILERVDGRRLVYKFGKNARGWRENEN
As to conditions: protein: recombinant; tags: N-terminal GST; dsDNA, one strand shown. The method, boiled down: as §1

Test [7] concerns the target SPI1 (Homo sapiens, UniProt P17947 1-270). As to conditions: protein: recombinant; tags: N-terminal GST; dsDNA, one strand shown. A digest of the protocol:
as §1

For test [8], the target named is SPIB (Homo sapiens, UniProt Q01892 1-262). As to conditions: protein: recombinant; tags: N-terminal GST; dsDNA, one strand shown. A digest of the protocol:
as §1

In test [9] the target is T6, FEV (Homo sapiens, UniProt Q99581 1-238).
T6 sequence: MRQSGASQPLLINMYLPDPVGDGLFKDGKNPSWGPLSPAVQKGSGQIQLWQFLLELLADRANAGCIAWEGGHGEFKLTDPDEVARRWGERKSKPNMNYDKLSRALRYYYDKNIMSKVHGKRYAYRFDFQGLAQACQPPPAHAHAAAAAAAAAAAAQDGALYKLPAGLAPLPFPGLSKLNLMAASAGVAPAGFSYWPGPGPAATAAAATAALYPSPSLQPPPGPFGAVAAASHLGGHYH
As to conditions: protein: recombinant; tags: N-terminal GST; dsDNA, one strand shown. A digest of the protocol:
as §1

Test [10] deals with ETV5 (Homo sapiens, UniProt P41161 1-510). As to conditions: protein: recombinant; tags: N-terminal GST; dsDNA, one strand shown. The method, boiled down:
as §1

Test [11] has as its target HSF1 (Homo sapiens, UniProt Q00613 1-529). Particulars: protein: recombinant; tags: N-terminal GST; chain copies: 3; dsDNA, one strand shown. A digest of the protocol: as §1
Test [12] has as its target T7, SPIC (Homo sapiens, UniProt Q8N5J4 1-248).
T7 sequence: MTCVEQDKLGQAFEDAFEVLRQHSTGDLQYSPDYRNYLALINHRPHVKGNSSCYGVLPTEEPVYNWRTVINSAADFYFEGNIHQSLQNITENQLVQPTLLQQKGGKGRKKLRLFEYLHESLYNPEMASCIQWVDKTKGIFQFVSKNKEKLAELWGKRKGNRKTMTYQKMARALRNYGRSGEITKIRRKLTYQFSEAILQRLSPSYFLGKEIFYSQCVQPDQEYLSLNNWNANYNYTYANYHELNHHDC
As to conditions: protein: recombinant; tags: N-terminal GST; dsDNA, one strand shown. A digest of the protocol: as §1

The target in test [13] is ELF4 (Homo sapiens, UniProt Q99607 1-663). Particulars: protein: recombinant; tags: N-terminal GST; dsDNA, one strand shown. The method, boiled down: as §1
ELF4, sequence (Q99607 whole entry): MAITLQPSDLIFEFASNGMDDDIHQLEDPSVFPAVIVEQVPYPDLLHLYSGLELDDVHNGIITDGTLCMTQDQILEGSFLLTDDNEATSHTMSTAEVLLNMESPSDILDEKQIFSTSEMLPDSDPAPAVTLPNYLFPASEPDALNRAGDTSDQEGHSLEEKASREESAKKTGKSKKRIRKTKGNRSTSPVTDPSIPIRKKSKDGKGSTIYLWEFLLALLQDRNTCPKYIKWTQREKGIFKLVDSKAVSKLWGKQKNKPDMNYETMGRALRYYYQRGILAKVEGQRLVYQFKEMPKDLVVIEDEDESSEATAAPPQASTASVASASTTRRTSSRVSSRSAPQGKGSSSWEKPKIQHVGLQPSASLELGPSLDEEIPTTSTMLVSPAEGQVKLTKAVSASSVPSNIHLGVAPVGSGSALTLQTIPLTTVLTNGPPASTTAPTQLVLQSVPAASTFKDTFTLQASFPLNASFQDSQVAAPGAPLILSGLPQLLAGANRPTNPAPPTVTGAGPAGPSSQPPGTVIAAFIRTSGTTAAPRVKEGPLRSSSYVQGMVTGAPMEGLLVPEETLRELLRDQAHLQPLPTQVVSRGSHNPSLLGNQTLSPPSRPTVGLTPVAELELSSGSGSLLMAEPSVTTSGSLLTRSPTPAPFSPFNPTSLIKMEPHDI
Test [14] addresses T8, ELK4 (Homo sapiens, UniProt P28324-2 1-405).
T8 sequence: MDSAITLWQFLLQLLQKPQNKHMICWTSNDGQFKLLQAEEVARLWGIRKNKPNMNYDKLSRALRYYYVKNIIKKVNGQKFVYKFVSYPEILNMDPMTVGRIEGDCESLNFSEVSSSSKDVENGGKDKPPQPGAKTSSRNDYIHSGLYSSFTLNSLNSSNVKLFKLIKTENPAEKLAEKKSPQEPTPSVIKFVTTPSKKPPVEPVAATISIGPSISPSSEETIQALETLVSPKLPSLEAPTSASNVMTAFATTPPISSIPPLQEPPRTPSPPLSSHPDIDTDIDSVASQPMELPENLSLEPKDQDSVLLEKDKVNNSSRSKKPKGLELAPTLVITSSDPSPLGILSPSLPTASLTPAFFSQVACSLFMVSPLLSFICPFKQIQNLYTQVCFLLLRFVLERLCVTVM
As to conditions: protein: recombinant; tags: N-terminal GST; dsDNA, one strand shown. A digest of the protocol: as §1

The target in test [15] is T9, ETV2 (Homo sapiens, UniProt O00321 1-342).
T9 sequence: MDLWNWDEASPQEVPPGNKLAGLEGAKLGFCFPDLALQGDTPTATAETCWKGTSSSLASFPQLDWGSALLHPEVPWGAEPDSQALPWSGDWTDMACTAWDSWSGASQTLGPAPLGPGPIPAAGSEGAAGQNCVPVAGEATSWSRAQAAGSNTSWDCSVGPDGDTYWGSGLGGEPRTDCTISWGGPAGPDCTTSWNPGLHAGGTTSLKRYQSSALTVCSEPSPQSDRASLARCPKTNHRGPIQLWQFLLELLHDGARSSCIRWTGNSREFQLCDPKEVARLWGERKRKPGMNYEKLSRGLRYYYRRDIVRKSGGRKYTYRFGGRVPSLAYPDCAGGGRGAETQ
Particulars: protein: recombinant; tags: N-terminal GST; dsDNA, one strand shown. A digest of the protocol:
as §1

Test [16] concerns the target T10, ELF3 (Homo sapiens, UniProt P78545 1-371).
T10 sequence: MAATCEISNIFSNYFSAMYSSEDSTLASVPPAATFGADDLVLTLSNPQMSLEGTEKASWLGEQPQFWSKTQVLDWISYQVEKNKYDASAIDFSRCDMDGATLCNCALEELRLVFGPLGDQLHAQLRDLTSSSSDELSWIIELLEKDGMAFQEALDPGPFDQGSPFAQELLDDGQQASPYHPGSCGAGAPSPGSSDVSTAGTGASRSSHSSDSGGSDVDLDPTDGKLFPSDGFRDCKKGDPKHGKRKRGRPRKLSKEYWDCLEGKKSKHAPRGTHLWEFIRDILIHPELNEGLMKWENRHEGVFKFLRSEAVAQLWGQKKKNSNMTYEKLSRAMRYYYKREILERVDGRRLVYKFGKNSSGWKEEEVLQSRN
Particulars: protein: recombinant; tags: N-terminal GST; dsDNA, one strand shown. The method, boiled down: as §1

Test [17] deals with CRX (Homo sapiens, UniProt O43186 1-299). As to conditions: protein: recombinant; tags: N-terminal GST; dsDNA, one strand shown. A digest of the protocol:
as §1

The target in test [18] is ETV1 (Homo sapiens, UniProt P50549 1-477). As to conditions: protein: recombinant; tags: N-terminal GST; dsDNA, one strand shown. A digest of the protocol: as §1
ETV1, sequence (P50549 whole entry): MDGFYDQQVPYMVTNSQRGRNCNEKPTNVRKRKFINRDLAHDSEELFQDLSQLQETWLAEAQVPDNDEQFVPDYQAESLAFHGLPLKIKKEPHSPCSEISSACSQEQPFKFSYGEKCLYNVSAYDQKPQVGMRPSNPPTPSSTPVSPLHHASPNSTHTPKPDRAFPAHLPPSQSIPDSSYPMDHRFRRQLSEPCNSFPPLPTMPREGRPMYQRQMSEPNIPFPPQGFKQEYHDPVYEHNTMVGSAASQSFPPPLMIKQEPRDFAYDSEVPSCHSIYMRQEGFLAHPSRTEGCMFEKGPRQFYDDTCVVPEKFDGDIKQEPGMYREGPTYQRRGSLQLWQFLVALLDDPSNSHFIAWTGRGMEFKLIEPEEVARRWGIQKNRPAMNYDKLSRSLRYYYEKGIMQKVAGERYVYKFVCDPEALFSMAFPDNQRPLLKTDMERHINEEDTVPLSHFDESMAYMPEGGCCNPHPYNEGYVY

HSF1, sequence (Q00613 whole entry): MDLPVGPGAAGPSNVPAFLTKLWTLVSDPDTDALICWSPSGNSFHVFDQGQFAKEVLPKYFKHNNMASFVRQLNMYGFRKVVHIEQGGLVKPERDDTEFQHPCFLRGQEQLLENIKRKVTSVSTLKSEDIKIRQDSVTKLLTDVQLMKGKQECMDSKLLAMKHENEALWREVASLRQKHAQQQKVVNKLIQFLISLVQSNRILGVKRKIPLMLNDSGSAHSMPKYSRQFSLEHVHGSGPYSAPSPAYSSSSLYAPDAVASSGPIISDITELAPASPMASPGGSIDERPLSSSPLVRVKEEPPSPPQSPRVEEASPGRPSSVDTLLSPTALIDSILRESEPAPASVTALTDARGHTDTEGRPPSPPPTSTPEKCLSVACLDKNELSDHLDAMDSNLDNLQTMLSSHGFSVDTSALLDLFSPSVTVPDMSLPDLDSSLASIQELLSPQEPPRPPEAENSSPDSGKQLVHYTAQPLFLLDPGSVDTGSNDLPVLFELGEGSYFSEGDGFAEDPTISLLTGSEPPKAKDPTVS
ETV5, sequence (P41161 whole entry): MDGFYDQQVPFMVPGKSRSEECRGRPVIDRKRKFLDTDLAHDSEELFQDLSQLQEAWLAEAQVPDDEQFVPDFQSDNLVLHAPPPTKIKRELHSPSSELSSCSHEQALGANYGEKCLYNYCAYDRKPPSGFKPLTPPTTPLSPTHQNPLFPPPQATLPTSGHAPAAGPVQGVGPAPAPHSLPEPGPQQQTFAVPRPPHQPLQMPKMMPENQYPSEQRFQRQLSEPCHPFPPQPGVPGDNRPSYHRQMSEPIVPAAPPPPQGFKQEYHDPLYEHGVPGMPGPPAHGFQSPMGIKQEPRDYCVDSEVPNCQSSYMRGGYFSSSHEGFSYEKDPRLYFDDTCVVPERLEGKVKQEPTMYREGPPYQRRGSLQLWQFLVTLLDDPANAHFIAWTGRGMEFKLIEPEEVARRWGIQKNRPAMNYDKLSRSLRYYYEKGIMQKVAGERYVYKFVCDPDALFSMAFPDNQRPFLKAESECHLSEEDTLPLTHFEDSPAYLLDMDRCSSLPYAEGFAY
ELF1, sequence (P32519 whole entry): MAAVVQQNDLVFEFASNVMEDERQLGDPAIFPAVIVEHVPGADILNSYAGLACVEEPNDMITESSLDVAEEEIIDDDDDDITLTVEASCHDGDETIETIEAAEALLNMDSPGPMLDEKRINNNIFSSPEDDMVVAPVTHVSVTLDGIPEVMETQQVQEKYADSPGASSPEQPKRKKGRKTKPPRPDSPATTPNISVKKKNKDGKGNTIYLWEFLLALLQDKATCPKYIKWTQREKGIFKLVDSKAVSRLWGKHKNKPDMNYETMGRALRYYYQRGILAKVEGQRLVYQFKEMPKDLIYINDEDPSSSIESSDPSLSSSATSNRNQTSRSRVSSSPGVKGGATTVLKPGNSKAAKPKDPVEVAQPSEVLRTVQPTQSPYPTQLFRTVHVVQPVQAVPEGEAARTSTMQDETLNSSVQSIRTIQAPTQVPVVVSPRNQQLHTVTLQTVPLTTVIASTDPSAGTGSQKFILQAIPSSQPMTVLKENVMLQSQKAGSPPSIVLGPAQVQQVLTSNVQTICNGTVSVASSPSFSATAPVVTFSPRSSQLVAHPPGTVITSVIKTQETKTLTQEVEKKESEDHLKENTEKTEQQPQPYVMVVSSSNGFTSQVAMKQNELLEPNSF
SPIB, sequence (Q01892 whole entry): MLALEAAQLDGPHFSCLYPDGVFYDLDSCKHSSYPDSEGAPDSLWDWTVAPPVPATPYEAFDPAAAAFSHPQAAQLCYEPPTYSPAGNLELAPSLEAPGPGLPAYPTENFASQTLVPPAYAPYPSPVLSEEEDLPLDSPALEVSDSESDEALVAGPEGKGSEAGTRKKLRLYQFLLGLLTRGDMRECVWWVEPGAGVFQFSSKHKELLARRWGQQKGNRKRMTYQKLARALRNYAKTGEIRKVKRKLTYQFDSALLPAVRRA
CRX, sequence (O43186 whole entry): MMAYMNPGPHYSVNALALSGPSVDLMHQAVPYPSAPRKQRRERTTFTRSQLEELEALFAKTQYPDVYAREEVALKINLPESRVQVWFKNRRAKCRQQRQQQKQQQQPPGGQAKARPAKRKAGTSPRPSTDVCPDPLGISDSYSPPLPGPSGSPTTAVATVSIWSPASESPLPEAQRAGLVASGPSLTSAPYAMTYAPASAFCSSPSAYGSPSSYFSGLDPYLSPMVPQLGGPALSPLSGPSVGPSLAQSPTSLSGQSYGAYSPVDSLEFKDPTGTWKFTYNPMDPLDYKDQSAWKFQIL

Consider TATGCC, for which the binding signal in test [1] is 1.11 fold enrichment (6-mer frequency, TF over GST control); in [2] it was 1.27 fold enrichment (6-mer frequency, TF over GST control); in [3], 1.21 fold enrichment (6-mer frequency, TF over GST control); in test [4], 1.17 fold enrichment (6-mer frequency, TF over GST control); in test [5], 1.2 fold enrichment (6-mer frequency, TF over GST control); in test [6] it was 1.18 fold enrichment (6-mer frequency, TF over GST control). In addition, the binding signal is 1.11 fold enrichment (6-mer frequency, TF over GST control) in [7]; 1.26 fold enrichment (6-mer frequency, TF over GST control) in test [8]; 1.13 fold enrichment (6-mer frequency, TF over GST control) in test [9]; 1.18 fold enrichment (6-mer frequency, TF over GST control) in [10]; 1.06 fold enrichment (6-mer frequency, TF over GST control) in [11]; 1.28 fold enrichment (6-mer frequency, TF over GST control) in [12]. Further, the binding signal in test [13] is 1.15 fold enrichment (6-mer frequency, TF over GST control); in [14] it was 1.17 fold enrichment (6-mer frequency, TF over GST control); in test [15], 1.05 fold enrichment (6-mer frequency, TF over GST control); in test [16] it was 1.01 fold enrichment (6-mer frequency, TF over GST control); in test [17], 1.18 fold enrichment (6-mer frequency, TF over GST control); in [18], 1.28 fold enrichment (6-mer frequency, TF over GST control).
